In paper PMC7862700, “An all-to-all approach to the identification of sequence-specific readers for epigenetic DNA modifications on cytosine”:

Key:
Assay in all cases: DAPPL (digital affinity profiling via proximity ligation, sequencing); 10 mM Tris-HCl pH 7.5, 50 mM NaCl, 1 mM DTT, 4% glycerol, room temperature, 30 min; GST-TFs on glutathione beads, 16-mer random dsDNA library, 0.1% formaldehyde crosslink after washing; high values mean tight binding
[1] = target: T1, FLI1 (Homo sapiens, UniProt Q01543 1-452); details: protein: recombinant; tags: N-terminal GST; dsDNA, one strand shown
T1 sequence: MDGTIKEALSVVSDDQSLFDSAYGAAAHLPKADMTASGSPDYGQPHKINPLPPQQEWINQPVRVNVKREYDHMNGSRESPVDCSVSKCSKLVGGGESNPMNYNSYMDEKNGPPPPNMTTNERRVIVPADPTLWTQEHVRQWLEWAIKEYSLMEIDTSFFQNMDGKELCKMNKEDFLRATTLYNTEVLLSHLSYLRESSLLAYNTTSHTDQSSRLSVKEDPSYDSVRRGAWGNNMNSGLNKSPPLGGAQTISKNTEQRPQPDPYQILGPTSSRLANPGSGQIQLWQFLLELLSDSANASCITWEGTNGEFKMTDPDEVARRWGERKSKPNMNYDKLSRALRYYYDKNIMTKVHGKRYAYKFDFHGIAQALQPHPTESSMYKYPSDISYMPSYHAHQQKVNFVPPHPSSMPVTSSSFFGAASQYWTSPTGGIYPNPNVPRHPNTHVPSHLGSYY
Outline: (§1)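 Human transcription factors carrying a GST fusion were produced in yeast, bound to glutathione beads, tagged with DNA barcodes and pooled together with a tag-only sample. Each pool was held with 200 nmole of a random double-stranded 16-mer DNA library in Tris/NaCl/DTT/glycerol buffer for 30 min at room temperature, then washed, crosslinked in 0.1% formaldehyde, proximity-ligated with BsaI/T4 ligase (1 h, 37 °C), PCR-amplified and sequenced on an Illumina NextSeq500. Binding signal is the read frequency of each hexamer for a given factor divided by its frequency in the tag-only sample.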

[2] = target: T2, ELK1 (Homo sapiens, UniProt P19419 1-428); details: protein: recombinant; tags: N-terminal GST; dsDNA, one strand shown
T2 sequence: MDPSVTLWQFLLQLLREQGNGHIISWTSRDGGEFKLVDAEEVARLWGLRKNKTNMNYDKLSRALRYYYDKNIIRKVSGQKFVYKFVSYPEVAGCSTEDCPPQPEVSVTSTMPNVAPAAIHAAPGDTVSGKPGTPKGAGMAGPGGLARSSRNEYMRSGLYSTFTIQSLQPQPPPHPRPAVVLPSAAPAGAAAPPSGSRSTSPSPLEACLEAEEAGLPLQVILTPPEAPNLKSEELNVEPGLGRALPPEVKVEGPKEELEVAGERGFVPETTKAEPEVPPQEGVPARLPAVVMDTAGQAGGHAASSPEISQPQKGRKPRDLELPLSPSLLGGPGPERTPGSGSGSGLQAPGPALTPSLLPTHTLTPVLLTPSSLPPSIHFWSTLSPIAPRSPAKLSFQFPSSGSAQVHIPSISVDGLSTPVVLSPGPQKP
Outline: as §1

[3] = target: T3, GABPA (Homo sapiens, UniProt Q06546 1-454); details: protein: recombinant; tags: N-terminal GST; dsDNA, one strand shown
T3 sequence: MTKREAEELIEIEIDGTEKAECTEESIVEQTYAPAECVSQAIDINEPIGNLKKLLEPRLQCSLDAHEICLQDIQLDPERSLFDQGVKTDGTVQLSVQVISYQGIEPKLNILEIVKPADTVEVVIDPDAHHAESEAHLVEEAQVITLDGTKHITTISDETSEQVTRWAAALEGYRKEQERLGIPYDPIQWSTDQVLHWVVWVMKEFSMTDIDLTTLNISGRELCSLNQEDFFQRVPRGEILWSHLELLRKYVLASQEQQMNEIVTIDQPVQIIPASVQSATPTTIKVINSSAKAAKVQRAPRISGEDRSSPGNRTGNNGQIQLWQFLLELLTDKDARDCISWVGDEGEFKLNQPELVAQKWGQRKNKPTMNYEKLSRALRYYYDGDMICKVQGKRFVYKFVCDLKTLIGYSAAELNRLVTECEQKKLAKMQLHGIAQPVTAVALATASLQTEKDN
Outline: as §1

[4] = target: T4, ERG (Homo sapiens, UniProt P11308 1-479); details: protein: recombinant; tags: N-terminal GST; dsDNA, one strand shown
T4 sequence: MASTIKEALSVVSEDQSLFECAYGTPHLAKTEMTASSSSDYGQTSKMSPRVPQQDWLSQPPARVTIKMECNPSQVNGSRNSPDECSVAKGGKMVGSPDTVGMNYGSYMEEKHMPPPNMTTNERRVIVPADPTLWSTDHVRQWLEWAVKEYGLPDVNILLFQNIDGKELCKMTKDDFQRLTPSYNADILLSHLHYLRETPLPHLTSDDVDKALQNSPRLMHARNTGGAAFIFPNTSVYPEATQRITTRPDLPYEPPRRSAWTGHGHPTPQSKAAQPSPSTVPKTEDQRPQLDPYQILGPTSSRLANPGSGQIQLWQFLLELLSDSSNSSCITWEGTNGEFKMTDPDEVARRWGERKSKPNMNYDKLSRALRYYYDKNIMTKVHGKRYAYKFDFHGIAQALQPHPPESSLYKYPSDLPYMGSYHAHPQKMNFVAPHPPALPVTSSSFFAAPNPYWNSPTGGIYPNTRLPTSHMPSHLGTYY
Outline: as §1

[5] = target: ELF1 (Homo sapiens, UniProt P32519 1-619); details: protein: recombinant; tags: N-terminal GST; dsDNA, one strand shown
ELF1, sequence (P32519 whole entry): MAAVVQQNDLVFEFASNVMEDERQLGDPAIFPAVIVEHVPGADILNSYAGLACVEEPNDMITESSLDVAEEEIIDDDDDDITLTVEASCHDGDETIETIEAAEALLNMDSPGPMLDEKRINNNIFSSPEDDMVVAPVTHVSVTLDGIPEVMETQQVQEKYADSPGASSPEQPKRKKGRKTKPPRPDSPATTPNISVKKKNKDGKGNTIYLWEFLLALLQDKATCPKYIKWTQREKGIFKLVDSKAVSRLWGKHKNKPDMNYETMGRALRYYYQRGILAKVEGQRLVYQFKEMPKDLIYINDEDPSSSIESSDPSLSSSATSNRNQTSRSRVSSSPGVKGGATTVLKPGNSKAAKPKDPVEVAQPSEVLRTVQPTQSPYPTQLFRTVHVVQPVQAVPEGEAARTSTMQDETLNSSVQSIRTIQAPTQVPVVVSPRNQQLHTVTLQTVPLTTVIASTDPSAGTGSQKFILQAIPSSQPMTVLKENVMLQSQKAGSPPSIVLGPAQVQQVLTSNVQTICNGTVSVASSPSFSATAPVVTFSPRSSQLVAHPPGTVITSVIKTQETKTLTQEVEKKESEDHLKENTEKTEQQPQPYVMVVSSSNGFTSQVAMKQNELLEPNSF
Outline: as §1

[6] = target: SPI1 (Homo sapiens, UniProt P17947 1-270); details: protein: recombinant; tags: N-terminal GST; dsDNA, one strand shown
Outline: as §1

[7] = target: SPIB (Homo sapiens, UniProt Q01892 1-262); details: protein: recombinant; tags: N-terminal GST; dsDNA, one strand shown
SPIB, sequence (Q01892 whole entry): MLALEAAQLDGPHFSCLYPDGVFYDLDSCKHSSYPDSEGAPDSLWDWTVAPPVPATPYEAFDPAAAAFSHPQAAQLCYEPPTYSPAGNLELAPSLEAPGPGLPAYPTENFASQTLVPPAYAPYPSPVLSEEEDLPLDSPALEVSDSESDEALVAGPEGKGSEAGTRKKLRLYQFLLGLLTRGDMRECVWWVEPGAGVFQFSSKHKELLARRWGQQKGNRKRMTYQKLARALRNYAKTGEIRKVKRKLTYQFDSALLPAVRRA
Outline: as §1

[8] = target: T5, ELK3 (Homo sapiens, UniProt P41970 1-407); details: protein: recombinant; tags: N-terminal GST; dsDNA, one strand shown
T5 sequence: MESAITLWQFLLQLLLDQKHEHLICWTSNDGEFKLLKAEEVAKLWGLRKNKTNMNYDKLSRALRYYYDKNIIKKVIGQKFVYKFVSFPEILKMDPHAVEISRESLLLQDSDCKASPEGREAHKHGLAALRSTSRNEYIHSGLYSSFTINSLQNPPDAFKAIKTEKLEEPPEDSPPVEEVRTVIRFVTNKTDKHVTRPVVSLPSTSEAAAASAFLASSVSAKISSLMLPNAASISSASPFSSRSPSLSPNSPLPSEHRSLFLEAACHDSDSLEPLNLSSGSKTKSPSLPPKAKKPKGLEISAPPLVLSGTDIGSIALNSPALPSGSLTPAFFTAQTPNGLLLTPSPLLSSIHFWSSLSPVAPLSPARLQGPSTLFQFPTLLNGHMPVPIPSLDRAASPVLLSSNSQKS
Outline: as §1

[9] = target: T6, FEV (Homo sapiens, UniProt Q99581 1-238); details: protein: recombinant; tags: N-terminal GST; dsDNA, one strand shown
T6 sequence: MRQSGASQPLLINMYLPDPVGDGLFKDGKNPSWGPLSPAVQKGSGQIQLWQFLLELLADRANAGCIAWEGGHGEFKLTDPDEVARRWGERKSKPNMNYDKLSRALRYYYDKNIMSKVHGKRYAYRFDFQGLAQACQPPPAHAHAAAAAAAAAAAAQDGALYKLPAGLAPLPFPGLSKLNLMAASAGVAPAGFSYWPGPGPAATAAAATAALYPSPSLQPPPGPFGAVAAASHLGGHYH
Outline: as §1

[10] = target: ETV5 (Homo sapiens, UniProt P41161 1-510); details: protein: recombinant; tags: N-terminal GST; dsDNA, one strand shown
ETV5, sequence (P41161 whole entry): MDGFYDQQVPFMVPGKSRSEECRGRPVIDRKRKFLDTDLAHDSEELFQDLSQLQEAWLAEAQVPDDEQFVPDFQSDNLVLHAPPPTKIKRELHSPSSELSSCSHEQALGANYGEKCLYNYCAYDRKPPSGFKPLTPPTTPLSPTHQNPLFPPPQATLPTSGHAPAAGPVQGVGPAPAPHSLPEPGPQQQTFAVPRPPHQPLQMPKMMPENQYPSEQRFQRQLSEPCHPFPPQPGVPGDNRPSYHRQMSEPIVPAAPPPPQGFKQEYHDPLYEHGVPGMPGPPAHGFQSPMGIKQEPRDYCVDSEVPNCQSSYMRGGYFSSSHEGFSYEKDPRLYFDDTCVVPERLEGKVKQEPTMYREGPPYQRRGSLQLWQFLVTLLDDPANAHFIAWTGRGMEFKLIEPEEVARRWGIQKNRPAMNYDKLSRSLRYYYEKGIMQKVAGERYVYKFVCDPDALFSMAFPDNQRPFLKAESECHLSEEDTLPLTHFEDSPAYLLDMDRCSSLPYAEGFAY
Outline: as §1

[11] = target: HSF1 (Homo sapiens, UniProt Q00613 1-529); details: protein: recombinant; tags: N-terminal GST; chain copies: 3; dsDNA, one strand shown
HSF1, sequence (Q00613 whole entry): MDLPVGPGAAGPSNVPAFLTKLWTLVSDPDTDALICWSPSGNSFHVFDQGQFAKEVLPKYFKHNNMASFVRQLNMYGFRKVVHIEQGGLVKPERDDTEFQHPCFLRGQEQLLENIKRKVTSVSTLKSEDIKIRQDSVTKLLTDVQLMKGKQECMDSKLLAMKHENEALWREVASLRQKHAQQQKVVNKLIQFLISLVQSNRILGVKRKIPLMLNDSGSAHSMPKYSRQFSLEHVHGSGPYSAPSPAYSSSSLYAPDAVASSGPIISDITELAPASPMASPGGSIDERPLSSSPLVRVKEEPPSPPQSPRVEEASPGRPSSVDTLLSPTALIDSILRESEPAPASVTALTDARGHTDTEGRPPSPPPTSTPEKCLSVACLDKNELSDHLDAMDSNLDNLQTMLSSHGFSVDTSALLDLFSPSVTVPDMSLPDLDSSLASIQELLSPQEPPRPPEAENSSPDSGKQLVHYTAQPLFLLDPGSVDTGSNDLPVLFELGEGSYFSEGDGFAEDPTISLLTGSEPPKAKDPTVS
Outline: as §1

[12] = target: T7, SPIC (Homo sapiens, UniProt Q8N5J4 1-248); details: protein: recombinant; tags: N-terminal GST; dsDNA, one strand shown
T7 sequence: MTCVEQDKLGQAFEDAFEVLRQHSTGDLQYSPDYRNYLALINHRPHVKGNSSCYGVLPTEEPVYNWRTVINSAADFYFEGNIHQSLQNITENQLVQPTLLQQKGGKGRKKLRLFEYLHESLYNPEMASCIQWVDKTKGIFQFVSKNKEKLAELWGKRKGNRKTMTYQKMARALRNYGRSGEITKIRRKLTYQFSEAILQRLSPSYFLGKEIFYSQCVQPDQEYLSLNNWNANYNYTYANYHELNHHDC
Outline: as §1

[13] = target: ELF4 (Homo sapiens, UniProt Q99607 1-663); details: protein: recombinant; tags: N-terminal GST; dsDNA, one strand shown
ELF4, sequence (Q99607 whole entry): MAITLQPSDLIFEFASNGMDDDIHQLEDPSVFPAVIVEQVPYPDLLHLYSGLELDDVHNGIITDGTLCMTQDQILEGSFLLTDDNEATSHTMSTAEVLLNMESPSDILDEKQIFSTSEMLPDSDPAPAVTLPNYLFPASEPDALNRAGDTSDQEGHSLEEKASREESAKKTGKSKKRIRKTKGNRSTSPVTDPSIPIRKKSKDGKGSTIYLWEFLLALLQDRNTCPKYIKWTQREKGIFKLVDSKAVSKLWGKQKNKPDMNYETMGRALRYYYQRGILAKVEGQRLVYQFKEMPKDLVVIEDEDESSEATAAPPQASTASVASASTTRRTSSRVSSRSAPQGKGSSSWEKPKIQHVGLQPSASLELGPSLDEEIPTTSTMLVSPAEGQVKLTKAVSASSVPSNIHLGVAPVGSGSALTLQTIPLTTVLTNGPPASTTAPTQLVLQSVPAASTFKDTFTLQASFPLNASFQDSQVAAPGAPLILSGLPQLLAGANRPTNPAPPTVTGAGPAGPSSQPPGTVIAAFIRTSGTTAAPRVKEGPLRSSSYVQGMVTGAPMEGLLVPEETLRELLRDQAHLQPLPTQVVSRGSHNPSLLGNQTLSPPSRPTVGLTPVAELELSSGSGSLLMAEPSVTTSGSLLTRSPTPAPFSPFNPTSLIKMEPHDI
Outline: as §1

[14] = target: T8, ELK4 (Homo sapiens, UniProt P28324-2 1-405); details: protein: recombinant; tags: N-terminal GST; dsDNA, one strand shown
T8 sequence: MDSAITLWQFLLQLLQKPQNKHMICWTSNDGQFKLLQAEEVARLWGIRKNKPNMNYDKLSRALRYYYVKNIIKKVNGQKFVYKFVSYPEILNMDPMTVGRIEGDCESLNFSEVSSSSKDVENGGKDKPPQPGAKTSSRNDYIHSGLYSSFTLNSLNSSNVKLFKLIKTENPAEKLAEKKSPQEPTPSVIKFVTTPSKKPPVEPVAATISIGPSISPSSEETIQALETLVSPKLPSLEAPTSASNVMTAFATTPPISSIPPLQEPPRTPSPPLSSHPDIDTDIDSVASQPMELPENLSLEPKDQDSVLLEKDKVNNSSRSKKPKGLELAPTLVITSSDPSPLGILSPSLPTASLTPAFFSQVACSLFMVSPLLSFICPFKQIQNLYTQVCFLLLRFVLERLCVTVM
Outline: as §1

[15] = target: T9, ELF3 (Homo sapiens, UniProt P78545 1-371); details: protein: recombinant; tags: N-terminal GST; dsDNA, one strand shown
T9 sequence: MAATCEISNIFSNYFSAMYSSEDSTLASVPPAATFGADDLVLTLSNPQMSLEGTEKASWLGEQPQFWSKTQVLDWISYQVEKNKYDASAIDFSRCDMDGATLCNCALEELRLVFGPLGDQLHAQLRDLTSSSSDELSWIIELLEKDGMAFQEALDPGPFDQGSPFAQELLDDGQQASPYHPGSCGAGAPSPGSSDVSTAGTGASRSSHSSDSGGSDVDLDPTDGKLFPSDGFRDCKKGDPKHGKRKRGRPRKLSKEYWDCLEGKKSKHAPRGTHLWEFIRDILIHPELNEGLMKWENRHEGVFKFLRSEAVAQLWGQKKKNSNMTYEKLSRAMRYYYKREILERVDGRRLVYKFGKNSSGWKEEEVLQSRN
Outline: as §1

[16] = target: T10, EHF (Homo sapiens, UniProt Q9NZC4 1-300); details: protein: recombinant; tags: N-terminal GST; dsDNA, one strand shown
T10 sequence: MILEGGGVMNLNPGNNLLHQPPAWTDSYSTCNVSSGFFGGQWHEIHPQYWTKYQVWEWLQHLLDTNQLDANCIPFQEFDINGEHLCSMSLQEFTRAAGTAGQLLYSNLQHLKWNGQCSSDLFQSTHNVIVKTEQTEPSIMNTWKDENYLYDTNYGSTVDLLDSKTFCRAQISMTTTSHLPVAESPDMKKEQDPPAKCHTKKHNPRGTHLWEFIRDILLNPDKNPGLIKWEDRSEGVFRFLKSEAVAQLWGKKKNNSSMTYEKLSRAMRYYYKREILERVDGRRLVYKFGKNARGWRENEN
Outline: as §1

[17] = target: T11, ETV2 (Homo sapiens, UniProt O00321 1-342); details: protein: recombinant; tags: N-terminal GST; dsDNA, one strand shown
T11 sequence: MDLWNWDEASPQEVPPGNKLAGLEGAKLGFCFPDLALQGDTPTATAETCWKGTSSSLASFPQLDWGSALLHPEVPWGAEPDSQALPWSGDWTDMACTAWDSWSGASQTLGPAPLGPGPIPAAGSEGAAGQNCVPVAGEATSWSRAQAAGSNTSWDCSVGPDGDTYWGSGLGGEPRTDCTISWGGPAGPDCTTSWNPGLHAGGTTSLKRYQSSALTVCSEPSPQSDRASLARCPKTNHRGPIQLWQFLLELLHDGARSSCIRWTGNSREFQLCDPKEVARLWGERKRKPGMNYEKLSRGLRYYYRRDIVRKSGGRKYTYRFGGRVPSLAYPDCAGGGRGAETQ
Outline: as §1

[18] = target: CRX (Homo sapiens, UniProt O43186 1-299); details: protein: recombinant; tags: N-terminal GST; dsDNA, one strand shown
CRX, sequence (O43186 whole entry): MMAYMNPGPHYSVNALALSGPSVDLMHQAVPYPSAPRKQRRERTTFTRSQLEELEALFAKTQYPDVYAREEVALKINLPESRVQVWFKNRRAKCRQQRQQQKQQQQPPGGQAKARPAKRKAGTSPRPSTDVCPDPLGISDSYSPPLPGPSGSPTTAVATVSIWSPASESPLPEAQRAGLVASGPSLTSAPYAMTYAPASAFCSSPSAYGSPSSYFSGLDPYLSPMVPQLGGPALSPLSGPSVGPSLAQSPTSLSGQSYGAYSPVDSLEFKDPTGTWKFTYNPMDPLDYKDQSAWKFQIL
Outline: as §1

[19] = target: ETV1 (Homo sapiens, UniProt P50549 1-477); details: protein: recombinant; tags: N-terminal GST; dsDNA, one strand shown
ETV1, sequence (P50549 whole entry): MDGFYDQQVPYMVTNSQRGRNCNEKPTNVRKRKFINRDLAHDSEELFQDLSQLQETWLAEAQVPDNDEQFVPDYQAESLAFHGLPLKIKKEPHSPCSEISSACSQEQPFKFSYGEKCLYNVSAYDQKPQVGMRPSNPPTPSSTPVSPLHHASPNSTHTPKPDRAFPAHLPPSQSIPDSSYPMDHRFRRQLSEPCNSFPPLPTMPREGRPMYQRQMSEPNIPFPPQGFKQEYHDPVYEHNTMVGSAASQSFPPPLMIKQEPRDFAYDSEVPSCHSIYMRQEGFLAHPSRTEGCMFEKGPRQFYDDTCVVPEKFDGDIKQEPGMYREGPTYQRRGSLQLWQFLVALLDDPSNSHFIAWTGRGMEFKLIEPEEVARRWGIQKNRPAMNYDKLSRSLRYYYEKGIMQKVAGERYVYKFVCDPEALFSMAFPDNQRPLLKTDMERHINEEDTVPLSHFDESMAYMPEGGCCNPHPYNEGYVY
Outline: as §1

Sequence	binding signal [1]	binding signal [2]	binding signal [3]	binding signal [4]	binding signal [5]	binding signal [6]	binding signal [7]	binding signal [8]	binding signal [9]	binding signal [10]	binding signal [11]	binding signal [12]	binding signal [13]	binding signal [14]	binding signal [15]	binding signal [16]	binding signal [17]	binding signal [18]	binding signal [19]
AACCCA	1.05 fold enrichment (6-mer frequency, TF over GST control)	1.03 fold enrichment (6-mer frequency, TF over GST control)	1.02 fold enrichment (6-mer frequency, TF over GST control)	1.06 fold enrichment (6-mer frequency, TF over GST control)	1.06 fold enrichment (6-mer frequency, TF over GST control)	1 fold enrichment (6-mer frequency, TF over GST control)	1 fold enrichment (6-mer frequency, TF over GST control)	1.1 fold enrichment (6-mer frequency, TF over GST control)	1.03 fold enrichment (6-mer frequency, TF over GST control)	1.05 fold enrichment (6-mer frequency, TF over GST control)	1 fold enrichment (6-mer frequency, TF over GST control)	1.1 fold enrichment (6-mer frequency, TF over GST control)	1.1 fold enrichment (6-mer frequency, TF over GST control)	1.08 fold enrichment (6-mer frequency, TF over GST control)	1.04 fold enrichment (6-mer frequency, TF over GST control)				
TAGTAA	1.13 fold enrichment (6-mer frequency, TF over GST control)		1.03 fold enrichment (6-mer frequency, TF over GST control)		1.08 fold enrichment (6-mer frequency, TF over GST control)	1.02 fold enrichment (6-mer frequency, TF over GST control)	1.07 fold enrichment (6-mer frequency, TF over GST control)	1.13 fold enrichment (6-mer frequency, TF over GST control)		1.05 fold enrichment (6-mer frequency, TF over GST control)	1.54 fold enrichment (6-mer frequency, TF over GST control)	1.07 fold enrichment (6-mer frequency, TF over GST control)	1.05 fold enrichment (6-mer frequency, TF over GST control)	1.04 fold enrichment (6-mer frequency, TF over GST control)	1.06 fold enrichment (6-mer frequency, TF over GST control)	1.03 fold enrichment (6-mer frequency, TF over GST control)	1.12 fold enrichment (6-mer frequency, TF over GST control)	1.59 fold enrichment (6-mer frequency, TF over GST control)	1.07 fold enrichment (6-mer frequency, TF over GST control)
